We go through 20 sequences from the OligoGym collection.
Also: reference of the scale not given here.

For the first assay, the target named is METTL21D. Kind of assay: pooled miR-30 sensor sort-seq; sequence = guide strand. Conditions: shRNA.
Take TTGGCTTGAACAGAACCAGTGA: the sensor-assay potency score (higher = more potent) was determined as 0.803.

TAGCACTGTACCATCCCGCTTC: the sensor-assay potency score (higher = more potent) is 0.175.

As to TTAAACTCTGAAGACAAACTAA, the sensor-assay potency score (higher = more potent) was -0.429.

In the case of TGAACTAAGTAACCTAAGCTGG, the sensor-assay potency score (higher = more potent) was -0.584.

With TTGTAGTTATTCAAAAACCTTT, the sensor-assay potency score (higher = more potent) is -1.15.

For TTGCAATTCCTCAAGATCGGTG, the sensor-assay potency score (higher = more potent) is -0.436.

Consider TTTGTCTTCTTAGCAACTCATT, for which the sensor-assay potency score (higher = more potent) was -1.33.

Turning to TTCGTTGTTCATAACAACATAT, the sensor-assay potency score (higher = more potent) is -1.05.

The next assay concerns the target MET. The description is as above. Conditions: shRNA.
In turn, TATTCTTGTGTGAAAAGTCTGA displayed a sensor-assay potency score (higher = more potent) of 0.132.

TAGAATGACATTCTGGATGGGT: the sensor-assay potency score (higher = more potent) is 0.522.

Regarding TTGATATTGAGACAACACCAGC, the sensor-assay potency score (higher = more potent) is -1.2.

As to TATGTCAGCAGTATGATTGTGG, the sensor-assay potency score (higher = more potent) amounted to 0.148.

On to TTTCTTGCCATCATTGTCCAAC, for which the sensor-assay potency score (higher = more potent) is -0.767.

As to TTCTGTGAGAATACACTCCAGA, the sensor-assay potency score (higher = more potent) was -0.115.

Turning to TTAAACACTTCCTTCTTTGTGG, the sensor-assay potency score (higher = more potent) came out at 0.061.

With TTGCTTTGTGCGAACACCCCGA, the sensor-assay potency score (higher = more potent) amounted to 0.0698.

In the case of TTGAGTTTGCAGACTTTCCAAA, the sensor-assay potency score (higher = more potent) was -0.558.

Take TGATCGAGAAACCACAACCTGC: the sensor-assay potency score (higher = more potent) was -1.33.

In the case of TATATTAAACACTTCCTTCTTT, the sensor-assay potency score (higher = more potent) worked out at 0.147.

In the case of TTCATTGAAATGCACAATCAGG, the sensor-assay potency score (higher = more potent) is -0.957.
